The source made the active and inactive calls.
Assays:
[1] = anti-His antibody binders, primary screen, artefact control for SMM control protein annotation, biochemical, small-molecule microarray, 635 nm fluorescence (AID 1128); conditions: anti-His Alexa647 antibody binding, higher = more signal;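 also: score merges feature fluorescence with signal-to-noise for each printed compound spot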
[2] = system: Human papillomavirus type 1a E7 protein (residues 1-88); assay: HPV1a E7 small-molecule binders, primary screen, biochemical, small-molecule microarray, residues 1-88, 635 nm (AID 1129); conditions: small-molecule microarray binding, fluorescence 635 nm; higher = more signal
[3] = target: Focal adhesion kinase 1 (Homo sapiens) (UniProt Q05397); assay: small-molecule microarray binders of FAK, primary screen, biochemical, 635/667 nm fluorescence, BSA, DTT (AID 1130); conditions: PTK2 binding, 635 nm fluorescence, higher = more signal;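 also: composite of spot emission at 667 nm and signal to noise over triplicate slides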
Sequence of Focal adhesion kinase 1 (Homo sapiens) (Q05397 whole entry, looked up): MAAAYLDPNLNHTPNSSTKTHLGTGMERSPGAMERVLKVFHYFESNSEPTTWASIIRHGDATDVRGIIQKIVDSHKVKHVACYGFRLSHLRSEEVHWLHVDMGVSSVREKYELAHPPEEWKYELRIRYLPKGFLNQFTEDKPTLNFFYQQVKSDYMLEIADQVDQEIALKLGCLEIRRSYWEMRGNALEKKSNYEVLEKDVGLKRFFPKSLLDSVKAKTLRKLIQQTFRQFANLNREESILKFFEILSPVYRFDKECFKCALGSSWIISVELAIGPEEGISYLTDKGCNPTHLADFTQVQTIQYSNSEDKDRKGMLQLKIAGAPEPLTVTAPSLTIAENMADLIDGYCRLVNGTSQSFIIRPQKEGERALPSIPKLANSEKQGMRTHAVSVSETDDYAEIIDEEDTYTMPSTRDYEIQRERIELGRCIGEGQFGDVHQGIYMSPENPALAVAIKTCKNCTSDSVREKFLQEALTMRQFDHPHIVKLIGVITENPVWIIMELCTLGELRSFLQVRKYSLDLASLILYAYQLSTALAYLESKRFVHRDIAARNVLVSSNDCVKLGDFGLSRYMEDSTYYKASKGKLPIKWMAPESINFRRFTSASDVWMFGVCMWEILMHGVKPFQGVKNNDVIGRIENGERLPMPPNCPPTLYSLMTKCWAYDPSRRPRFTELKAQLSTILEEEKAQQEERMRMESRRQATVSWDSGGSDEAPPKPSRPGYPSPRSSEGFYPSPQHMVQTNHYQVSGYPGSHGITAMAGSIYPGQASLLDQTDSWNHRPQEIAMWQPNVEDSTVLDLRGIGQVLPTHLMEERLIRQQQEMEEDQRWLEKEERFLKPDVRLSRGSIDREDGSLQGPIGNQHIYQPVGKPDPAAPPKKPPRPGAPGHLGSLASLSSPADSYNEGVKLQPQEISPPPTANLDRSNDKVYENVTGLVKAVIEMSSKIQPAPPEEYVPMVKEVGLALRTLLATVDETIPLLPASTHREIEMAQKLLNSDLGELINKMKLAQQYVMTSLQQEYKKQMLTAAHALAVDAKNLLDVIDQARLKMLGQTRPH

[4] = system: Fibrinogen (Alexa647-labelled); assay: fibrinogen binders on compound microarrays, profiling panel, artefact control for SMM control-protein annotation, biochemical, small-molecule microarray, 635/667 nm fluorescence (AID 1131); conditions: fibrinogen-A647 binding fluorescence, higher = more signal;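 also: z-score merges 667 nm fluorescence with per-spot signal-to-noise over triplicate slides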
[5] = target: Follistatin (Homo sapiens) (UniProt P19883); assay: follistatin binders on small-molecule microarrays, primary screen, biochemical, small-molecule microarray, 635/667 nm fluorescence (AID 1132); conditions: FST binding, 635 nm fluorescence, higher = more signal
Sequence of Follistatin (Homo sapiens) (P19883 whole entry, looked up): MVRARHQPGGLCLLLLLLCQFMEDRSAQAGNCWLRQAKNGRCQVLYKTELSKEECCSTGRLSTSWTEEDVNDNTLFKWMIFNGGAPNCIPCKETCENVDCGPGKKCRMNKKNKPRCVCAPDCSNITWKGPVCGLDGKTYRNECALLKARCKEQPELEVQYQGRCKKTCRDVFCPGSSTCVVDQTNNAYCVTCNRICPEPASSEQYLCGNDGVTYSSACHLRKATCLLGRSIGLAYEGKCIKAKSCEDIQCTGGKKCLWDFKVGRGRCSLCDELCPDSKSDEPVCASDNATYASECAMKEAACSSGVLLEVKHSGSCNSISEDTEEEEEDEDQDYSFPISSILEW

[6] = target: Fibroblast growth factor 2 (Homo sapiens) (UniProt P09038); assay: FGF2 binders on small-molecule microarrays, primary screen, biochemical, small-molecule microarray, 635/667 nm fluorescence (AID 1133); conditions: small-molecule microarray binding, FGF2, fluorescence 635/667; higher = more signal
Sequence of Fibroblast growth factor 2 (Homo sapiens) (P09038 whole entry, looked up): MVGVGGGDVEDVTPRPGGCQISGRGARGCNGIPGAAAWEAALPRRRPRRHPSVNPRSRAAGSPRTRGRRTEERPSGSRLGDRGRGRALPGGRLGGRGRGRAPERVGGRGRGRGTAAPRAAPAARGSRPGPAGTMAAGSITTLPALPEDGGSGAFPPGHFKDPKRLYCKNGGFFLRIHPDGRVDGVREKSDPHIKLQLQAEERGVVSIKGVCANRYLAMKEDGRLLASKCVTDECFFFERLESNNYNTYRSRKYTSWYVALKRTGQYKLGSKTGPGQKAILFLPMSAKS

[7] = mitochondrial membrane potential change in A549 cells, profiling panel, cell-based, JC-1 fluorescence, basal, 24 h, 100 nL (AID 1138); conditions: higher = more signal;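 also: A549 lung adenocarcinoma cells under basal conditions with no added stimulus; test concentration not given here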
Lefty1 = Lefty1 binders on small-molecule microarrays, primary screen, biochemical, small-molecule microarray, 635/667 nm fluorescence (AID 1139); conditions: small-molecule microarray binding, fluorescence 635/667; higher = more signal
[8] = system: wheat germ agglutinin (Triticum aestivum), Alexa647-labelled; assay: wheat germ agglutinin binders on compound microarrays, profiling panel, artefact control for SMM control-protein annotation, biochemical, small-molecule microarray, 635/667 nm fluorescence (AID 1140); conditions: WGA-A647 binding, 635 nm fluorescence, higher = more signal;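 also: score merges 667 nm feature emission with signal to noise over triplicate slides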
[9] = target: Luciferin 4-monooxygenase (Photinus pyralis) (UniProt P08659); assay: firefly luciferase enzyme inhibitors, primary screen, biochemical, luminescence, purified enzyme, 2006 set (AID 1141); conditions: SteadyGlo luminescence, 30 min, higher = more signal, called active from +8 up or from −8 down;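 also: cell-free assay with purified firefly luciferase at 100 ng per well in PBS; test concentration not given here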
Sequence of Luciferin 4-monooxygenase (Photinus pyralis) (P08659 whole entry, looked up): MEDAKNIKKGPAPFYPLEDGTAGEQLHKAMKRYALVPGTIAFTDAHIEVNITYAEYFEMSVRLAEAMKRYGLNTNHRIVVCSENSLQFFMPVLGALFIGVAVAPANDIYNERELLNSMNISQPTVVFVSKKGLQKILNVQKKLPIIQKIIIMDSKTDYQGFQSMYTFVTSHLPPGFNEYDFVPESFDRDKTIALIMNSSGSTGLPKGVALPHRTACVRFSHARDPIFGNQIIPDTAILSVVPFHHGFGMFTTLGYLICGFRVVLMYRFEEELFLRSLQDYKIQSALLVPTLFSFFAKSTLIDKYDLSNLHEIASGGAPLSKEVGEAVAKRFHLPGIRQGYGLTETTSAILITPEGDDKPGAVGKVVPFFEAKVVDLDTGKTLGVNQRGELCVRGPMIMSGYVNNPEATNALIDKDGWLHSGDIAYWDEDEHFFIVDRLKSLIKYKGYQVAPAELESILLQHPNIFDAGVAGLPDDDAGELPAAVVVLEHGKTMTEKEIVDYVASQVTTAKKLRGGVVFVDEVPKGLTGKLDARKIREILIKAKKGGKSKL

Compound | composite z-score [1] | composite z-score [2] | composite z-score [3] | composite z-score [4] | composite z-score [5] | composite z-score [6] | z-score [7] | composite z-score (Lefty1) | composite z-score [8] | z-score [9]
CCN(CC)c1ccc(N2CC=CC34O[C@@H]5C=CCOC(=O)[C@@H]5[C@H]3C(=O)N(CCCCCO)[C@@H]4C2=O)cc1 (stereo not given in full) | 3.37 | -0.959 | -0.0973 | -1.59 | -0.915 | -0.551 | 1.24 | -0.439 | -0.559 | -0.439 (inactive)
O=C1O[C@@H](c2ccccc2)[C@@H](c2ccccc2)N2[C@@H](c3ccc(O)cc3)[C@]3(C(=O)Nc4ccccc43)[C@@H](C(=O)N3CCCCCCC3)[C@H]12 | 2.96 | 1.23 | 1.22 | 0.827 | 1.43 | 1.64 | 0.48 | 1.6 | 1.46 | 1.04 (inactive)
O=C1C2C=CC(C(O)CCc3ccccc3)N(Nc3ccccc3)C2C(=O)N1c1ccccc1 (stereo not given) | 1.89 | 1.23 | 0.477 | 0.889 | 0.471 | -0.464 | -0.411 | 0.38 | 1.44 | -0.0874 (inactive)
CCOC(=O)C1=CC[C@@H](c2ccccc2)N(S(=O)(=O)c2ccc(C)cc2)[C@H]1c1ccc(C#N)cc1 | 1 | 1.19 | 0.456 | 0.931 | -0.0375 | -0.732 | 2.11 | -0.507 | 1.23 | 1.23 (inactive)
CCN(CC)c1ccc(N2CC=CC34O[C@@H]5/C=C\CCC(C)OC(=O)C5[C@H]3C(=O)N(CCCCCCO)[C@@H]4C2=O)cc1 (stereo not given in full) | 0.0517 | -0.089 | -0.182 | -1.59 | -0.371 | -0.361 | 0.905 | -0.652 | 0.524 | -1.59 (inactive)
CCCC[C@@H]1C[C@H]1[C@@H](NC(=O)c1ccccc1)c1ccccc1 | 1.47 | -0.23 | 0.202 | 0.244 | 0.671 | 0.085 | -1.03 | -0.235 | 0.136 | 1.19 (inactive)
CN1C(=O)C2C=CC(C(O)C=Cc3ccc([N+](=O)[O-])cc3)N(N3CCCCC3)C2C1=O (stereo not given) | 1.25 | 1.2 | 0.518 | 0.966 | 1.4 | 0.544 | 0.39 | 0.393 | 1.28 | -1.79 (inactive)
COC(=O)[C@@]1(Cc2ccc(F)cc2)[C@H]2c3cc(C(=O)N4CCCC4)n(Cc4ccc(Cl)c(C(F)(F)F)c4)c3C[C@H]2CN1C(=O)c1ccccc1 | 2.45 | 1.23 | 0.777 | 1.01 | 1.08 | -0.716 | 0.815 | -0.862 | 1.22 | 1.18 (inactive)
COCCOC(=O)N1C(=O)[C@@]2(c3cc(C#CC4(O)CCCCCC4)ccc31)[C@H](c1ccc(O)cc1)N1[C@H](c3ccccc3)[C@H](c3ccccc3)OC(=O)[C@H]1[C@@H]2C(=O)N1CCc2cc(OC)c(OC)cc2C1 | -0.083 | -0.183 | 0.462 | -1.69 | -0.792 | -0.505 | -0.506 | -0.625 | 0.663 | 0.503 (inactive)
O=C(CS)NCCCCCCNC(=O)[C@H]1C[C@H]2C(=O)N3CCC[C@H]3C(=O)N2[C@H]1c1ccc(O)cc1 | 1.81 | 0.828 | 0.163 | 0.702 | 1.37 | 1.34 | -0.708 | 1.16 | 0.681 | 0.102 (inactive)
CC(C)N1C(=O)c2ccccc2[C@](C)(C(=O)NCCCN(C)C)[C@@H]1c1ccc(CO)cc1 | -0.439 | 0.717 | 2.34 | 0.562 | -0.106 | -0.224 | 0.256 | -0.573 | 0.231 | -0.562 (inactive)
CC1CC/C=C\[C@H]2OC34C=CCN(c5ccc6ccccc6c5)C(=O)[C@H]3N(CCCCCO)C(=O)[C@@H]4C2C(=O)O1 (stereo not given in full) | -0.946 | -0.824 | -0.673 | -2.2 | -1.02 | -1.65 | 0.987 | -0.994 | -0.0369 | -0.391 (inactive)
C#C[C@H]1Oc2ccccc2S(=O)(=O)N2CCC[C@@H]12 | -0.233 | -0.704 | -0.434 | -0.597 | 0.963 | 0.0278 | 0.092 | 1.51 | -0.719 | 0.119 (inactive)
C=CCC(OC(C)=O)[C@@H]1[C@@H](N(Cc2cc3ccccc3o2)C(=O)c2ccc(C)cc2)c2cc(OCCCO)ccc2N1C(=O)c1ccc(-c2ccccc2)cc1 (stereo not given in full) | -0.277 | 0.0357 | 0.13 | 0.122 | 0.714 | -0.206 | 0.291 | 0.239 | 0.107 | 0.352 (inactive)
O=C1O[C@@H](c2ccccc2)[C@@H](c2ccccc2)N2[C@@H](c3ccc(O)cc3)[C@]3(C(=O)Nc4ccc(C#CCCO)cc43)[C@@H](C(=O)N3CCCCCCC3)[C@H]12 | 2.27 | 1.24 | 0.724 | 0.952 | 1.42 | 0.94 | -0.158 | 1.26 | 1.21 | 0.0848 (inactive)
Cc1ccc(S[C@]2(C(=O)NCCCN(C)C)CC(=O)N(Cc3ccccc3)[C@@H]2c2ccc(CO)cc2)cc1 | -0.786 | -0.335 | -0.371 | -0.865 | 0.0417 | -0.734 | 0.803 | -1.53 | -0.0701 | -1.1 (inactive)
O=c1cccc(-c2cccc3ccccc23)o1 | 0.874 | 1.2 | 1.35 | 0.708 | 0.26 | -0.32 | 0.316 | -0.789 | 0.8 | 1.52 (inactive)
C=C[C@H](C)[C@H](OC(=O)Nc1ccc(OC)cc1)c1ccc(O)c2ccccc12 | -0.732 | -0.337 | -0.208 | 0.604 | 0.782 | 0.39 | -1.6 | 0.47 | 0.0411 | -3.78 (inactive)
COc1ccccc1CN1C(=O)c2ccccc2[C@](Cc2ccccc2I)(C(=O)NC2CC2)[C@@H]1c1ccc(CO)cc1 | 1.74 | 1.26 | 0.646 | 0.987 | 1.32 | 1.55 | 1.16 | 1.16 | 0.52 | 0.985 (inactive)
CCCCC(=O)N(Cc1ccccc1F)[C@@H]1CC(C(=O)NCCO)=C[C@H](Oc2c(I)cc(CO)cc2OC)[C@H]1O | 1.28 | 1.25 | 1.38 | 0.96 | 1.51 | 2.04 | -1.47 | 1.58 | 0.736 | 1.57 (inactive)
O=[N+]([O-])c1ccc(C[n+]2ccc(CCCO)cc2)o1 | -0.0383 | 1.07 | 1.08 | 0.752 | 1.4 | 1.77 | -0.506 | 0.73 | 0.226 | -0.868 (inactive)
Cc1ccc(S[C@]2(C(=O)NCCN3CCOCC3)CC(=O)N(C3CCCCC3)[C@@H]2c2ccc(CO)cc2)cc1 | 1.81 | 1.21 | 1.02 | 0.611 | 0.102 | -0.262 | 1.63 | -0.299 | 0.211 | -0.125 (inactive)
C=CCCN(CC#C[C@H]1Oc2ccccc2S(=O)(=O)N2CCC[C@@H]12)S(=O)(=O)c1ccc(C)cc1 | 0.881 | 0.136 | 0.172 | -0.348 | 0.546 | 1.22 | 0.957 | 0.317 | -0.0231 | -0.291 (inactive)
C=CC[C@]1(C(=O)O)N=C(c2ccc(OCCCO)cc2)O[C@H]1c1ccccc1CN=[N+]=[N-] | 0.518 | -0.583 | 0.174 | -0.276 | 0.349 | -0.39 | 0.00796 | -0.316 | 0.184 | -0.893 (inactive)
CCOC(=O)C=Cc1cccc(OC)c1O | 0.447 | -0.311 | -0.227 | 0.102 | -0.248 | -1.13 | -1.37 | -0.679 | 0.859 | -17.6 (active)
O=C1C2C=CC(C(O)c3ccc(-c4ccccc4)s3)N(Nc3ccccc3F)C2C(=O)N1c1ccccc1 (stereo not given) | 1.29 | 1.21 | 0.816 | 0.997 | 1.18 | 1.16 | -1.12 | 0.133 | 0.994 | -0.324 (inactive)
C=C[C@H](C)[C@H](O)c1ccc(OCCO)cc1 | -0.151 | -1.55 | 0.151 | -2.74 | -0.74 | -1.2 | 0.145 | -0.91 | -0.89 | -24.9 (active)

Reference: PubChem BioAssay
